Data from PubChem BioAssay.
Values without a mark were called inactive. Active and inactive are the calls of the source. Unless noted, no rule for the calls is given here.

Target: Homeobox protein Hox-A13 (Mus musculus) (UniProt Q62424)
Sequence (Q62424 whole entry, looked up): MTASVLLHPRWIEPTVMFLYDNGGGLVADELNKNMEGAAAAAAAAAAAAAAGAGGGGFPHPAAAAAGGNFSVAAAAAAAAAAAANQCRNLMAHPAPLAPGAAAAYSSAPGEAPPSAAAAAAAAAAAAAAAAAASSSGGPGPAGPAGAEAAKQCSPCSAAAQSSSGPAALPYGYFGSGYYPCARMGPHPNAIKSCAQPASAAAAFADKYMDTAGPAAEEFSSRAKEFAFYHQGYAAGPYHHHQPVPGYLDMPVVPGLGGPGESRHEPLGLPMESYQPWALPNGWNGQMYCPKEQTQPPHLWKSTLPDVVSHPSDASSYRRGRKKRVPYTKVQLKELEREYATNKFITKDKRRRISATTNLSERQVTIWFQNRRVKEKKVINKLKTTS
Assay: disruptors of Hoxa13 oligonucleotide interaction – biochemical, fluorescence polarization, labeled oligonucleotide, primary screen (AID 1185)
Conditions: Hoxa13:DNA binding, 15 min, higher = more signal, called active from +8 up or from −8 down
For `COC(=O)C1=CCC(c2cccc(Cl)c2)O1` (stereo not given), the z-score was -0.451. Compound `C=CC[C@@H]1C=C[C@H](ON=C(C)CCN2CCc3nc(CC)c(CC)cc3C2)[C@@H](CO)O1` has a z-score of -5.51. For `CC(=O)OC[C@H]1O[C@H](CCON=C[C@@H](C)[C@H](OCc2ccccc2)C(C)C)C=C[C@@H]1OC(C)=O`, the z-score was -4.91. `CCOC(=O)[C@H](Cc1ccccc1)NC(=O)CCC1CC(OC(=O)NCc2ccc3c(c2)OCO3)CC2(CCCC(COC(=O)NCc3cccc(C(F)(F)F)c3)O2)O1` (stereo not given in full) gave a z-score of -0.531. Work on `CCOC(=O)[C@H](CC(C)C)NC(=O)CCC1CC(OC(=O)NCc2cccc3ccccc23)CC2(CCCC(COC(=O)NCCc3ccccc3OC)O2)O1` (stereo not given in full) yielded a z-score of -3.13. `CC(=O)OC[C@H]1O[C@H](CCON=C(C)CCC(=O)OC[C@H]2O[C@H](C#Cc3ccccc3)C=C[C@@H]2Oc2ccc(C)cc2)C=C[C@@H]1OC(C)=O` gave a z-score of -2.62. `C#C[C@@H](CC)O[Si](C#Cc1ccc(Oc2ccccc2)cc1)(C(C)C)C(C)C` showed a z-score of -0.279. With `O=C1C[C@@H](O)[C@@H](O)[C@@H]2[C@@H]3C(=O)N(c4cccc(Oc5ccccc5)c4)C(=O)[C@@H]3CC[C@@H]12` the z-score was -4.11. Work on `O=C1[C@H]2[C@H]3[C@H](O)[C@H](O)CC(=NO[C@@H]4O[C@H](CO)[C@@H](O)[C@H](O)[C@H]4O)[C@H]3CC[C@H]2C(=O)N1Cc1ccccc1` yielded a z-score of -1.28. With `COc1cccc([C@H]2Oc3ccc(OC)cc3C(=NOC(C)CN3CCCc4nc(C)c(C)cc43)[C@@H]2O)c1` (stereo not given in full) the z-score was -8.09 (active). With `O=C1[C@H]2[C@H]3[C@H](O)[C@H](O)CC(=NOCc4ccccc4)[C@H]3CC[C@H]2C(=O)N1c1ccc(F)cc1F` the z-score was 1.02. Work on `O=C1[C@H]2[C@H]3[C@H](O)[C@H](O)CC(=NO[C@@H]4O[C@H](CO)[C@@H](O)[C@H](O)[C@H]4O)[C@@H]3CC[C@H]2C(=O)N1Cc1ccccc1` yielded a z-score of 0.638. `C=C(CCCC)C(=O)CC[C@@H](OC(C)=O)c1cccc(OCCO)c1` showed a z-score of -3.72. For `O=C1[C@H]2[C@H]3[C@H](O)[C@H](O)CC(=NOC[C@@H](O)COCc4ccco4)[C@@H]3CC[C@H]2C(=O)N1c1ccc(F)cc1F`, the z-score was -4.05. `CC(=O)OC[C@H]1O[C@H](CCON=C(C)CCN2CCc3nc(-c4ccccc4)c(-c4ccccc4)cc3C2)C=C[C@@H]1OC(C)=O` gave a z-score of -4.36. In the case of `COC(=O)[C@H](C)NC(=O)CCC1CC(OC(=O)NCc2cccc3ccccc23)CC2(CCCC(COC(=O)NCCc3ccc(Cl)cc3)O2)O1` (stereo not given in full), the z-score is reported as -1.77. Work on `C=CC[C@]1(C(=O)NCc2ccccc2)N=C(c2ccc(OCCCO)cc2)O[C@H]1c1ccccc1` yielded a z-score of -6.34. `COC(=O)CC=C[C@@H](C)[C@@H](C=NO[C@@H](C)c1cc(-c2c(C)cc(C)cc2C)no1)OC` gave a z-score of -3.69. In the case of `C=CC[C@@H]1C=C[C@H](ON=Cc2ccc(C(=O)N3[C@H](c4ccc(C)cc4)[C@@H](C)CC[C@H]3C(=O)OC)cc2)[C@@H](CO)O1`, the z-score is reported as -6.28. In the case of `CC(C)=CCCC(C)=CCON=C1[C@H]2CCn3c(=O)n(C)c(=O)n3[C@H]2[C@H](O)[C@@H]2O[C@H]12`, the z-score is reported as -0.682. For `COC(=O)[C@H](C)NC(=O)CCC1CC(OC(=O)NCc2ccc3c(c2)OCO3)CC2(CCCC(COC(=O)NCCOc3ccccc3)O2)O1` (stereo not given in full), the z-score was -2.45. In the case of `C[C@@H](c1ccccc1)N1C(=O)[C@H]2[C@H]3[C@H](O)[C@H](O)CC(=NNC(=O)OCc4ccccc4)[C@H]3CC[C@H]2C1=O`, the z-score is reported as -5.68. Work on `CCOC(=O)NN=C1C[C@@H](O)[C@@H](O)[C@@H]2[C@@H]3C(=O)N(C[C@@H]4CCCO4)C(=O)[C@@H]3CC[C@@H]12` yielded a z-score of 0.513. `C[C@@H]1CC[C@H]2C(=O)O[C@H](COc3ccc(C(C)(C)C)cc3)CN2[C@H]1c1ccc(Br)cc1` gave a z-score of 1.23. With `CC(CCN1CCc2nc(-c3ccccc3)c(-c3ccccc3)cc2C1)=NOC[C@@H](C)[C@H](OCc1ccccc1)C(C)C` the z-score was -0.978.

Test system: not listed separately
Assay: blockers of DNA damage checkpoint Chk1 activation – imaging, HeLa, hydroxyurea, phospho-Chk1 antibody, percent positive cells, primary screen (AID 1186)
Conditions: hydroxyurea-induced phospho-Chk1 immunofluorescence imaging, higher = more signal
With `CCCC[C@@H](O)C1=C(C)C[C@H]2C(=O)N(Cc3ccccc3)C(=O)[C@H]2[C@H]1CO` the z-score was 0.391. In the case of `COC(=O)C1=CCC(c2cccc(Cl)c2)O1` (stereo not given), the z-score is reported as 0.456. For `C#C[C@@H](CC)O[Si](C#Cc1ccc(Oc2ccccc2)cc1)(C(C)C)C(C)C`, the z-score was 0.169. Compound `C=C(CCCC)C(=O)CC[C@@H](OC(C)=O)c1cccc(OCCO)c1` has a z-score of 0.163. `C=CC[C@]1(C(=O)NCc2ccccc2)N=C(c2ccc(OCCCO)cc2)O[C@H]1c1ccccc1` showed a z-score of 0.0635.

Test system: not listed separately
Assay: blockers of DNA damage checkpoint Chk1 activation – imaging, HeLa, hydroxyurea, phospho-Chk1 nuclear intensity, primary screen (AID 1187); also: test concentration not given here
Conditions: hydroxyurea-induced phospho-Chk1 immunofluorescence imaging, higher = more signal
`CCCC[C@@H](O)C1=C(C)C[C@H]2C(=O)N(Cc3ccccc3)C(=O)[C@H]2[C@H]1CO` gave a z-score of 0.984. Work on `COC(=O)C1=CCC(c2cccc(Cl)c2)O1` (stereo not given) yielded a z-score of 0.498. `C#C[C@@H](CC)O[Si](C#Cc1ccc(Oc2ccccc2)cc1)(C(C)C)C(C)C` showed a z-score of -0.0725. Compound `C=C(CCCC)C(=O)CC[C@@H](OC(C)=O)c1cccc(OCCO)c1` has a z-score of 0.0394. For `C=CC[C@]1(C(=O)NCc2ccccc2)N=C(c2ccc(OCCCO)cc2)O[C@H]1c1ccccc1`, the z-score was 0.896.
